Measured values as given in PubChem BioAssay AID1159580 (chemical genetic matrix, 2015).
“And” between values parts separate entries of the source, which are not always exact repeats. Identical values can stand only once. Out of some 5,500 compounds screened, about 2,000 (36%) were called active. Roughly 18% stayed inconclusive and do not appear here. Rule as the data show it: active = normalized growth mostly below about 0.91 (no sharp cut-off); inconclusive = no clear call, values can overlap the other calls; inactive = mostly above about 0.92. The list shows a part of the results.

Experiment: chemical genetic growth profiling, strain panel (AID 1159580);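 also: tested at 20 µM; growth read once vehicle control cultures reached saturation at 30 °C; 1 = growth at the plate median or of vehicle wells; lower values mean less growth of the strain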
Details: S. cerevisiae deletion strains, growth OD

Measured: normalized growth

COc1cc(OC)c(-c2c(OC)cc(OC)cc2OC)c(OC)c1
inactive: locus YBR021W, strain FUR4, active compounds read low 1.05 | locus YBR229C, strain ROT2, active compounds read low 1.01 | locus YCL029C, strain bik1, active compounds read low 0.997 | locus YDL035C, strain GPR1, active compounds read low 1.02 | locus YDL074C, strain BRE1, active compounds read low 1.06 | locus YDL101C, strain DUN1, active compounds read low 1.03 | locus YDL185W, strain tfp1, active compounds read low 1.03 | locus YDL192W, strain arf1, active compounds read low 1.04 | locus YDR101C, strain arx1, active compounds read low 1.02 | locus YDR162C, strain NBP2, active compounds read low 1.04 | locus YDR318W, strain mcm21, active compounds read low 1.03 | locus YDR388W, active compounds read low 1.01 | locus YDR502C, strain sam2, active compounds read low 1.05 | locus YEL061C, strain CIN8, active compounds read low 1.01 | locus YER110C, active compounds read low 1.02 | locus YER155C, strain BEM2, active compounds read low 1.01 | locus YER167W, strain BCK2, active compounds read low 1.01 | locus YGL078C, strain dbp3, active compounds read low 1.05 | locus YGL086W, strain mad1, active compounds read low 1.04 | locus YGL248W, strain PDE1, active compounds read low 1.03 | locus YGR078C, strain PAC10, active compounds read low 1.06 | locus YGR135W, strain pre9, active compounds read low 1.07 | locus YGR252W, strain gcn5, active compounds read low 1.05 | locus YHR030C, strain SLT2, active compounds read low 0.998 | locus YHR079C, strain IRE1 (second series), active compounds read low 1.02 | locus YHR079C, strain IRE1, active compounds read low 0.998 | locus YHR094C, strain hxt1, active compounds read low 1.03 | locus YHR129C, strain ARP1, active compounds read low 1.01 | locus YHR200W, strain rpn10, active compounds read low 1.03 | locus YIL066C, strain RNR3, active compounds read low 1.02 | locus YIL073C, strain SPO22, active compounds read low 1.1 | locus YIL125W, strain kgd1, active compounds read low 1.01 | locus YIR030C, strain dcg1, active compounds read low 1.02 | locus YJL095W, strain BCK1, active compounds read low 1.09 and 0.999 | locus YJL134W, strain LCB3, active compounds read low 1.01 | locus YJL168C, strain set2, active compounds read low 1.02 | locus YJL187C, strain SWE1 (second series), active compounds read low 1.06 | locus YJR066W, strain TOR1, active compounds read low 0.953 | locus YJR075W, strain HOC1, active compounds read low 1.04 | locus YKL009W, strain mrt4, active compounds read low 1.06 | locus YKL068W, active compounds read low 0.993 | locus YKL085W, strain MDH1 (second series), active compounds read low 1.01 | locus YKL085W, strain MDH1, active compounds read low 1.01 | locus YKL190W, strain CNB1, active compounds read low 1.02 | locus YKR001C, strain vps1, active compounds read low 1.05 | locus YLR039C, strain RIC1, active compounds read low 1.07 | locus YLR058C, strain SHM2, active compounds read low 1.04 | locus YLR102C, strain apc9, active compounds read low 1.01 | locus YLR113W, strain HOG1, active compounds read low 1 | locus YLR262C, strain YPT6, active compounds read low 1.09 | locus YLR268W, strain sec22, active compounds read low 1.02 | locus YLR371W, strain rom2, active compounds read low 1.02 | locus YLR418C, strain cdc73, active compounds read low 1.13 | locus YML016C, strain PPZ1, active compounds read low 1.02 | locus YML032C, strain rad52, active compounds read low 1.04 | locus YML124C, strain tub3, active compounds read low 1.02 | locus YMR078C, strain ctf18, active compounds read low 1.02 | locus YMR223W, strain ubp8, active compounds read low 1.04 | locus YMR307W, strain GAS1, active compounds read low 1.07 | locus YNL067W, strain RPL9B, active compounds read low 1.05 | locus YNL183C, strain NPR1, active compounds read low 0.948 | locus YNL233W, strain BNI4, active compounds read low 1.07 | locus YNL250W, strain rad50, active compounds read low 1.06 | locus YNL271C, strain bni1, active compounds read low 1.02 | locus YNL298W, strain CLA4, active compounds read low 1.03 | locus YNL307C, strain MCK1, active compounds read low 1.03 | locus YNR052C, strain pop2, active compounds read low 1.04 | locus YOL006C, strain TOP1, active compounds read low 1.15 | locus YOL012C, strain htz1 0.971 | locus YOL147C, strain pex11, active compounds read low 1.03 | locus YOR061W, strain CKA2, active compounds read low 1.02 | locus YOR069W, strain VPS5, active compounds read low 1.01 | locus YOR136W, strain idh2, active compounds read low 1.03 | locus YOR144C, strain elg1, active compounds read low 1.02 | locus YOR184W, strain ser1, active compounds read low 1.04 | locus YOR231W, strain MKK1, active compounds read low 0.976 | locus YOR316C, strain cot1, active compounds read low 1.03 | locus YPL256C, strain CLN2, active compounds read low 0.997 | locus YPR119W, strain clb2, active compounds read low 1.01 | locus YPR141C, strain kar3, active compounds read low 1.02 | locus YPR163C, strain tif3, active compounds read low 1.03 | locus YPR167C, strain met16, active compounds read low 1.03 | strain wtn01, active compounds read low 1.03
